Screens as filed in PubChem BioAssay.
Compounds with a hit are over-represented: about 6.1% of the library has one in this group of screens.
TGFb inhibitor – qHTS for Inhibitors of TGF-b; HepG2 CAGA-GFP TGF-b/SMAD3 reporter, GFP fluorescence, 18 h; TGF-beta stimulated, 500 pg/mL final; actives 1.2% (n = 410,000); Potency, µM (highest dose often 46.1 µM), for inactives: at the top dose activity, negative = inhibition, actives largely listed as inhibitors; note: % is set by controls: 0 for no effect and ±100 for the full control effect; nearly all actives have a fitted effect of over 65% in size
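HEPG2 CAGA-GFP, 1000 cells/well; 2 h settle, 37 C; cpd via pin tool; TGF-b 500 pg/mL final; 18 h, 37 C; GFP imaging ex488/em500-530; %Activity normalised to -TGF-b and +DMSO controls; CRC fit, curve class.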
ATXN2 expr inh – Primary qHTS for Inhibitors of ATXN expression; HEK-293 ATXN2-luciferase reporter, luminescence, 24 h; Potency, µM (top dose mostly 57 µM), without a hit: at the highest dose activity change, negative = inhibition, most hits filed as inhibitors; actives 0.72% (n = 360,000); AID 1745845, 2022; note: % is set by controls: 0 for no effect and ±100 for the full control effect; nearly all actives have a fitted effect of over 55% in size
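ATXN2-luciferase reporter cells (luciferase flanked by upstream and downstream ATXN2 gene portions) were treated 24 h at 37 °C with compounds at up to 57 uM. SteadyGlo luminescence gave expression; GF-AFC fluorescence gave viability.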
HepG2 tox – qHTS for Inhibitors of TGF-b: Cytotox Counterscreen; HepG2 CAGA-GFP viability, ATP luminescence, 18 h; actives 0.76% (n = 410,000); AID 588856, 2011; Potency, µM (doses to about 46.1 µM), inactives show at the top dose activity change, negative = cytotoxicity, actives largely listed as cytotoxic
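CellTiter-Glo luminescence gave cytotoxicity after 18 hours at 37 degrees C. The cells were HepG2 CAGA-GFP in 1% FBS DMEM, stimulated with 500 pg/mL TGF-beta after compound addition. %Activity was normalised to no-cell wells (complete cell-killing) and DMSO (no toxicity), and curves were fitted and classified.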
Gal4-VP16 FLuc – VP16 counterscreen qHTS for inhibitors of ROR gamma transcriptional activity; Drosophila S2 Gal4-VP16 UAS-luciferase, luminescence, 20 h; Potency, µM (doses to about 53.6 µM), for inactives: at the top dose activity, negative = inhibition, hits mostly inhibitors; actives 3.5% (n = 310,000); AID 2546, 2010;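 note: Gal4-VP16 expression switched on by copper sulfate through the metallothionein promoter; % is set by controls: 0 for no effect and ±100 for the full control effect; nearly all actives have a fitted effect of over 50% in size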
RORg inh – qHTS for inhibitors of ROR gamma transcriptional activity; actives 5.4% (n = 310,000); AID 2551, 2010; Drosophila S2 Gal4-RORgamma UAS-luciferase reporter, 20 h; Potency, µM (top dose mostly 53.6 µM), for the others: at the highest dose activity change, negative = inhibition, hits mostly inhibitors; note: % is set by controls: 0 for no effect and ±100 for the full control effect; nearly all actives have a fitted effect of over 60% in size
Target sequence (P51450 whole entry, looked up, the tested form may be a part): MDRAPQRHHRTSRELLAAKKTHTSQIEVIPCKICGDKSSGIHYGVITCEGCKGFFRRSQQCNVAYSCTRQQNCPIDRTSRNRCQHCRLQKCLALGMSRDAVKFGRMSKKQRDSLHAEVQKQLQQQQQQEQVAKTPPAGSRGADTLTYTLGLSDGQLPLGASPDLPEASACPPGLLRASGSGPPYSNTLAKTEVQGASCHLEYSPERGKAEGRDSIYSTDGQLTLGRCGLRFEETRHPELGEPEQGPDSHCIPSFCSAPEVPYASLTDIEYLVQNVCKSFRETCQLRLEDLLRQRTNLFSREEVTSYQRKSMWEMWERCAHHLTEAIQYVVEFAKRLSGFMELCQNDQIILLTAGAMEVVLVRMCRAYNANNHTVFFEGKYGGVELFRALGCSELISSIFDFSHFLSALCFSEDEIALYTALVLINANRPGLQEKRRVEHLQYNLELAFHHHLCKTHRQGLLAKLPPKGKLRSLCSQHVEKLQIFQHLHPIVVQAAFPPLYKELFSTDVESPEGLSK
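A Gal4/UAS one-hybrid system in insect cells: metallothionein-promoter Gal4–ROR gamma fusion plus Photinus luciferase reporter. Copper sulfate 700 uM final, 20 hr ambient incubation, luminescent detection after 10 min with reagent.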
ATXN viability – Viability Counterscreen for Primary qHTS for Inhibitors of ATXN expression. S2 cells (HEK-293 line with an ATXN2-luciferase reporter) viability, CellTiter-Fluor protease fluorescence, 24 h. Potency, µM (titrated, usually from 56.7 µM), hits mostly cytotoxic. actives 0.49% (n = 400,000). AID 651635, 2014; note: nearly all actives have a fitted effect of over 40% in size
Active calls of the source: *; i = inactive; u = inconclusive; x = no result shown. Calls come from the whole dose curve; as a rule, active = well fitted curve in the direction sought with a large enough effect; inconclusive = small, poorly fitted or top-dose-only effect, or another doubt; inactive = no such curve, though single readings can be large; an effect the other way counts as inactive or inconclusive. Potency is the fitted concentration of half-maximal effect.

SMILES	TGFb inhibitor	ATXN2 expr inh	HepG2 tox	Gal4-VP16 FLuc	RORg inh	ATXN viability
Cc1[nH]n2c(=O)c3c(nc2c1-c1ccccc1)CCCC3	-5%	-17%	-21%	u	11µM*	i
Cc1ccc(NC(=O)c2c([N+](=O)[O-])c(C(C)(C)C)nn2C)cc1	-3%	-33%	-2%	3%	18%	i
COC(=O)c1cc(=O)n(CCc2ccccc2)c(=Nc2ccc(F)cc2)s1	11%	-18%	12%	-28%	8.9µM*	i
Cn1c(=O)cc(SCC(=O)N2CCN(c3ccc(F)cc3)CC2)c2ccc(Cl)cc21	23%	-2%	7%	x	x	i
COc1ccc(S(=O)(=O)c2cn(C)c3cc(N4CCOCC4)c(F)cc3c2=O)cc1	u	x	-18%	x	x	x
COc1ccccc1NC(=O)Cn1c(=O)n(CC2CCC(C(=O)NCCc3ccccc3)CC2)c(=O)c2ccccc21 (configuration not stated)	-25%	7%	-2%	x	x	i
O=C(NCC(c1ccc(Cl)cc1)N1CCCCC1)c1ccccc1 (configuration not stated)	-15%	-11%	-16%	x	x	i
CCOC(=O)/C=C(\C)Sc1cc(O)c2ccccc2c1O	3.2µM*	x	5.6µM*	u	11µM*	u
Cc1c(Cl)cccc1NC(=O)N1CCC(CN2CCOCC2)CC1	0%	x	-9%	x	x	x
CC(OC(=O)c1ccc(C(C)(C)C)cc1)C(=O)NC1CCCCC1C (configuration not stated)	-6%	-15%	-21%	14µM*	42%	i
CC(C)(C)c1ccc(/C=N/NC(=S)NCc2ccccc2)cc1	0%	-8%	-14%	1.1µM*	0.79µM*	i
COc1cc(NS(=O)(=O)c2ccc(OC)c(C)c2C)c(OC)cc1Cl	u	u	-15%	6.3µM*	u	i
CSc1nn(Cc2ccc(C)cc2)c(N)c1S(=O)(=O)c1ccccc1	u	-20%	-33%	x	x	i
O=C(NCc1ccco1)c1ccc(Cn2c(SCc3ccc(F)cc3)nc3cccnc32)cc1	u	x	-29%	x	x	x
O=c1[nH]c2ccc(NS(=O)(=O)c3ccc(F)cc3)cc2s1	u	x	-27%	x	x	x
Cc1ccc(/C=C/c2onc(C)c2S(=O)(=O)N2CCC(C(=O)NCC(C)c3ccccc3)CC2)cc1 (configuration not stated)	6%	-3%	-3%	x	x	i
COc1ccc(NC(=O)CSc2ncccc2C(=O)O)cc1OC	-1%	11%	0%	x	x	i
Cc1cccn2cc(-c3ccc(S(=O)(=O)N4CCCCC4)cc3)nc12	6%	-10%	-15%	1%	1%	i
CSc1ccc(CCNC(=O)c2cc3c(-c4ccccc4F)nn(C)c3s2)cc1	1%	-7%	-16%	x	x	i
Cc1c(C(=O)NCc2ccccc2Cl)sc2nc3n(c(=O)c12)CCCCC3	1%	9%	-10%	x	x	i
Cc1cccc(-n2ccnc2CN2CCC(CO)(Cc3ccccc3)CC2)c1	-13%	x	-21%	-4%	16µM*	i
C/C(=N/NC(=O)c1ccncc1)c1ccc(NC(=O)c2ccccc2)cc1	7%	x	3%	7%	-21%	i
COc1cccc(/C=N/NC(=O)c2ccc(OCc3cccc(Br)c3)cc2)c1	6%	-10%	-38%	-1%	14µM*	i
O=C(c1cc(-c2ccc3c(c2)OCO3)on1)N1CCOCC1	-13%	u	5%	7.9µM*	10µM*	i
c1ccc2[nH]c(CSc3nc4ccccc4s3)nc2c1	-13%	19%	-1%	u	20µM*	i
SMILES	TGFb inhibitor	ATXN2 expr inh	HepG2 tox	Gal4-VP16 FLuc	RORg inh	ATXN viability
COC(=O)N/N=C/c1cn(CCOc2ccc(OC)cc2)c2ccccc12	u	-24%	-36%	6%	35%	i
CN(Cc1ccccc1)C(=O)c1ccc([N+](=O)[O-])o1	u	x	20µM*	u	-45%	i
Cc1ccc(NC(=S)N(Cc2ccccc2)C(C)C)cc1	-30%	20%	-37%	u	10µM*	i
c1ccc(CSc2ccc(-c3ccccn3)nn2)cc1	-10%	-34%	4%	1%	7.9µM*	i
CCc1nnc(NC(=O)CN2C(=O)/C(=C/c3cc(OC)c(OC)c(OC)c3)SC2=S)s1	11%	-5%	-30%	u	16µM*	i
COc1cccc2oc(-c3ccccc3)cc(=O)c12	x	x	x	u	11µM*	x
COc1ccc(NC(=O)CSC2CC(=O)N(c3ccc4c(c3)OCCO4)C2=O)cc1 (configuration not stated)	-11%	6%	-2%	5µM*	u	i
Cc1cc(/C=N\NC(=O)CC(=O)NC2CCCCC2)c(C)n1-c1ccc(Cl)c(Cl)c1	u	u	-37%	-4%	16%	i
Cn1c(CSCc2ccc(Cl)c(Cl)c2)n[nH]c1=S	5%	-21%	-3%	4µM*	5.6µM*	u
O=C(Nc1ncccn1)c1cc(-c2ccc(F)cc2)nc2ccccc12	-1%	-2%	-11%	-7%	13%	i
O=C(Cc1ccc(F)cc1)Nc1nnc(-c2ccc(F)cc2)o1	-21%	-6%	-15%	1.4µM*	u	i
Cc1cc(C)c(O)c(NC(=S)NC(=O)Cc2ccccc2)c1	u	-10%	-9%	5.6µM*	10µM*	i
N=c1n(CCO)c2ccccc2n1CCOc1ccc(F)cc1	21%	-17%	5%	x	x	i
Cc1cc(N2CCC(C)CC2)nc2ccc(NC(=O)CCC(=O)N3CCN(c4ccccc4F)CC3)cc12	u	-33%	-23%	x	x	u
S=C(NC1CC1)NC1CCCc2ccccc21 (configuration not stated)	-26%	x	-16%	u	2.2µM*	i
CCCN(CCC)CCCNC(=O)C1CCC(CNS(=O)(=O)c2ccc(NC(C)=O)cc2)CC1 (configuration not stated)	0%	16%	1%	x	x	i
N/C(=N\N=C\c1ccc(Cl)cc1)N/N=C/c1ccc(Cl)cc1	x	u	x	-16%	14µM*	u
CCCCc1ccc(NC(=O)COc2cccc3c(=O)n(C)ccc23)cc1	8.9µM*	u	-51%	x	x	u
CSc1ccc(-c2nnc(NC(=O)c3ccc4c(c3)OCCO4)o2)cc1	u	x	-32%	x	x	x
Clc1ccccc1/C=C/c1nc(-c2cccnc2)no1	9%	2%	-11%	0%	2µM*	i
